Common to all, as to parameters: scale not given: direction of the effect not stated beside the values
For assay [1], the target named is Protein translocase subunit SecA (Escherichia coli (strain K12)) (UniProt P10408). Description: Assay to Identify E. coli SecA ATPase Inhibitors. Format: functional. The note with it: 30 µM.
Assay [2] concerns the target T1, Ubiquitin-activating enzyme e1, putative (Leishmania donovani (strain BPK282A1)) (UniProt E9BSI1).
T1 sequence (whole entry): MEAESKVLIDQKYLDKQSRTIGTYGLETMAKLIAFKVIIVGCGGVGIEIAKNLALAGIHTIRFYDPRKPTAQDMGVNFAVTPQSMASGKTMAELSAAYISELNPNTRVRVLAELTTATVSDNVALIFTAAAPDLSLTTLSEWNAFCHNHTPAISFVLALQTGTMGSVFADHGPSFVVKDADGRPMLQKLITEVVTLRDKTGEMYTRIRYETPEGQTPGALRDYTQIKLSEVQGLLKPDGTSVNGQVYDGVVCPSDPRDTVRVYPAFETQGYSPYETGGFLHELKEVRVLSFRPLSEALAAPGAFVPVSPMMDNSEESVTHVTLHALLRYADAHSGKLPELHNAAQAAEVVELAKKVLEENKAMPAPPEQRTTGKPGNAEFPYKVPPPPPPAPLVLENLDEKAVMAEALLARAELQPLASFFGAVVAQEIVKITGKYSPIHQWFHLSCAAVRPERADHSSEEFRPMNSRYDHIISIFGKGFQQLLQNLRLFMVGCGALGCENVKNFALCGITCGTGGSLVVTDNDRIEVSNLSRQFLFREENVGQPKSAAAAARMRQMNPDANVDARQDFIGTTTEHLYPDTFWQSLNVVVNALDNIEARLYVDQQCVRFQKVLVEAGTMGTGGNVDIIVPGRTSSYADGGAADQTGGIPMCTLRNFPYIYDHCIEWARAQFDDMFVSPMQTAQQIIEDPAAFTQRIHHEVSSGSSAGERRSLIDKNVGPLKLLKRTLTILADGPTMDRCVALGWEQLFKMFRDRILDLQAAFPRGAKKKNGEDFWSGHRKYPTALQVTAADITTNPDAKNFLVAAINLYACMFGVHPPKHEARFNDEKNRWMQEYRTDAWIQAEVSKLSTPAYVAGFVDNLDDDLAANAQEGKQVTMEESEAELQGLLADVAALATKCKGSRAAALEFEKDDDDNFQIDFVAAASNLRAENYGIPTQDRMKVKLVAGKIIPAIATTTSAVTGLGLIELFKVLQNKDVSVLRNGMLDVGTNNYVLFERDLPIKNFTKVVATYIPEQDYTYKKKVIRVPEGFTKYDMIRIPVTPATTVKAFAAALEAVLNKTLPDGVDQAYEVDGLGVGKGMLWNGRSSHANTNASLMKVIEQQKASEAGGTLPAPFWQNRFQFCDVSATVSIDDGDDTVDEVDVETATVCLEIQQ
Description: Leishmania donovani Ubiquitin Activating Enzyme (LdE1). The format is functional. The note with it: 30 µM.

Assay [3] concerns the target AMP-activated protein kinase, AMPK (Homo sapiens) (UniProt P54646+O43741+P54619+Q9UGJ0+Q9Y478+Q13131+Q9UGI9). Description: AMP-dependent Kinase enzyme assay. An in vitro enzyme assay that detects ADP turnover that is directly proportional to AMPK activity. This uses naive AMPK that is activated during the assay with MK-8722. The note with it: 30 µM. Format: functional.

For assay [4], the target named is Sialic acid-binding Ig-like lectin 9 (Homo sapiens) (UniProt Q9Y336). Kind of assay: Hs-Siglec9 ALPHAscreen SOP 20170721. The note with it: 10 µM. In general terms: Bead proximity is the source of the signal in Alpha formats.
Sequence of Sialic acid-binding Ig-like lectin 9 (Homo sapiens) (Q9Y336 whole entry): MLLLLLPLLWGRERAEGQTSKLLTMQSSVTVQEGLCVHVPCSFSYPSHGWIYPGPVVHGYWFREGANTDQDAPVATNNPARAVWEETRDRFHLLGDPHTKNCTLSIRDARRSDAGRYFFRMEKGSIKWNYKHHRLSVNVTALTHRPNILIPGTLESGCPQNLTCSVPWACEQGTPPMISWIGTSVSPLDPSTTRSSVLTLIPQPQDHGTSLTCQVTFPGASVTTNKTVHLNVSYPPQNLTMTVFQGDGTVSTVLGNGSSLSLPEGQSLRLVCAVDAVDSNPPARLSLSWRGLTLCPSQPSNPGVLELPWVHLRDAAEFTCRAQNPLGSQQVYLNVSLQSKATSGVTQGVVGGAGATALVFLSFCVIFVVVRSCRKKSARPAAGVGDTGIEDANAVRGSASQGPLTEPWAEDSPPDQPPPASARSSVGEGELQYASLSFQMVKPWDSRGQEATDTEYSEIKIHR
In the next assay the test system is Trypanosoma cruzi. Kind of assay: Trypanosoma cruzi phosphomannomutase and mannose-1-phosphate guanylyltransferase assay. Format: functional. The note with it: 10 µM.
In assay [5] the target is T2, Arginase-2, mitochondrial (Homo sapiens) (UniProt P78540).
T2 sequence (whole entry): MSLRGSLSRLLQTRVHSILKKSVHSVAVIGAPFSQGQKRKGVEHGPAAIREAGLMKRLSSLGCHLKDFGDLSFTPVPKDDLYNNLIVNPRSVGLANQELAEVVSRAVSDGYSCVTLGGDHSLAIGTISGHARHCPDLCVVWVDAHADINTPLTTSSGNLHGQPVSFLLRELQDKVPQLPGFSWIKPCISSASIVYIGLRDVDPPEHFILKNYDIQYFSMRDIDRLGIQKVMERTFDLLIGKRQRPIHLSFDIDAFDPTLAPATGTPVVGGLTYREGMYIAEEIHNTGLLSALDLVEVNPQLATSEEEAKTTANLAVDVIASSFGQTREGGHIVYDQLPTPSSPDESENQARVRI
Kind of assay: in vitro enzyme assay to detect the production of urea directly proportional to the activity of Arginase II. Note: in the data most compounds retested in dose-response had high values. The format is functional. The note with it: 33.3 µM.

For assay [6], the target named is T3, Proteasome subunit beta (Trypanosoma cruzi) (UniProt O96673).
T3 sequence (whole entry): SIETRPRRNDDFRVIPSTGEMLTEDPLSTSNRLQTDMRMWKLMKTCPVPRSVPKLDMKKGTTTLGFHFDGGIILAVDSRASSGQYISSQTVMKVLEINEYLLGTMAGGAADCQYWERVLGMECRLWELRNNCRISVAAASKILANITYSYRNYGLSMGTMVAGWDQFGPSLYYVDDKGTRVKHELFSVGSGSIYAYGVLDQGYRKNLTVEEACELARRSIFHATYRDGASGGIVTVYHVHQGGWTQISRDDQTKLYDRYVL
Kind of assay: Trypanosoma cruzi proteasome chymotrypsin-like activity (TcProtChymo) assay. Note: in the data most compounds retested in dose-response had high values. The note with it: 9.37 µM. The format is functional.

The species entered for a further assay is Homo sapiens. Kind of assay: To identify inhibition of the IFN signalling (Jak-Stat) pathway via expression of an eGFP reporter gene under the control of an IFN-stimulated response element (ISRE) containing MxA promoter. The format is functional. The note with it: 30 µM.
For assay [7], the target named is T4, Tyrosyl-tRNA synthetase, putative (Trypanosoma cruzi (strain CL Brener)) (UniProt Q4DSP6).
T4 sequence (whole entry): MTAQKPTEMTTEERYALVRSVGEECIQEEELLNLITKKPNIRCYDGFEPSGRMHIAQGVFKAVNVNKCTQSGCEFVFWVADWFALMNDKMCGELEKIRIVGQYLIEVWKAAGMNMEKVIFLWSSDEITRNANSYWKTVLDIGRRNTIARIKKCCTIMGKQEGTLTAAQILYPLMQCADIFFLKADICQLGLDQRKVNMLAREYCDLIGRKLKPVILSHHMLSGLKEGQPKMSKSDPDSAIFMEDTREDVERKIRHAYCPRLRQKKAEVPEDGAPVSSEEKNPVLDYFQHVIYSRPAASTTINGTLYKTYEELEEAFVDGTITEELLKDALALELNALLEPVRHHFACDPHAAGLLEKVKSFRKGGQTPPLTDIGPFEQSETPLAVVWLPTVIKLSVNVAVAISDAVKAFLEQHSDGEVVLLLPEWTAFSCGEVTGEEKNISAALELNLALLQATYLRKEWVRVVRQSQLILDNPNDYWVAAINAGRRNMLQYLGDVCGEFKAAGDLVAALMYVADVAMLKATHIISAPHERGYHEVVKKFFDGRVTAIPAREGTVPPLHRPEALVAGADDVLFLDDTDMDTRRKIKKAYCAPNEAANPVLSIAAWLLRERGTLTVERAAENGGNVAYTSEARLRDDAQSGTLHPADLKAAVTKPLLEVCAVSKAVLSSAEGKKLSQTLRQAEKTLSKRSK
Kind of assay: Trypanosoma cruzi tyrosyl tRNA synthetase (TcYRS) _High Tyrosine SOP. Note: in the data most compounds retested in dose-response had high values. Format: functional. The note with it: 30 µM.

Assay [8] deals with T4, Tyrosyl-tRNA synthetase, putative (Trypanosoma cruzi (strain CL Brener)). Kind of assay: Trypanosoma cruzi tyrosyl tRNA synthetase (TcYRS) SOP. Format: functional. The note with it: 30 µM.
The target in assay [9] is Chromo domain-containing protein 1 (Saccharomyces cerevisiae (strain ATCC 204508 / S288c) (Baker's yeast)) (UniProt P32657). Description: ScCHD-1 Enzyme Inhibition Assay. Note: in the data most compounds retested in dose-response had high values. Format: functional. The note with it: 30 µM.
Sequence of Chromo domain-containing protein 1 (Saccharomyces cerevisiae (strain ATCC 204508 / S288c) (Baker's yeast)) (P32657 whole entry, the tested form may be a part): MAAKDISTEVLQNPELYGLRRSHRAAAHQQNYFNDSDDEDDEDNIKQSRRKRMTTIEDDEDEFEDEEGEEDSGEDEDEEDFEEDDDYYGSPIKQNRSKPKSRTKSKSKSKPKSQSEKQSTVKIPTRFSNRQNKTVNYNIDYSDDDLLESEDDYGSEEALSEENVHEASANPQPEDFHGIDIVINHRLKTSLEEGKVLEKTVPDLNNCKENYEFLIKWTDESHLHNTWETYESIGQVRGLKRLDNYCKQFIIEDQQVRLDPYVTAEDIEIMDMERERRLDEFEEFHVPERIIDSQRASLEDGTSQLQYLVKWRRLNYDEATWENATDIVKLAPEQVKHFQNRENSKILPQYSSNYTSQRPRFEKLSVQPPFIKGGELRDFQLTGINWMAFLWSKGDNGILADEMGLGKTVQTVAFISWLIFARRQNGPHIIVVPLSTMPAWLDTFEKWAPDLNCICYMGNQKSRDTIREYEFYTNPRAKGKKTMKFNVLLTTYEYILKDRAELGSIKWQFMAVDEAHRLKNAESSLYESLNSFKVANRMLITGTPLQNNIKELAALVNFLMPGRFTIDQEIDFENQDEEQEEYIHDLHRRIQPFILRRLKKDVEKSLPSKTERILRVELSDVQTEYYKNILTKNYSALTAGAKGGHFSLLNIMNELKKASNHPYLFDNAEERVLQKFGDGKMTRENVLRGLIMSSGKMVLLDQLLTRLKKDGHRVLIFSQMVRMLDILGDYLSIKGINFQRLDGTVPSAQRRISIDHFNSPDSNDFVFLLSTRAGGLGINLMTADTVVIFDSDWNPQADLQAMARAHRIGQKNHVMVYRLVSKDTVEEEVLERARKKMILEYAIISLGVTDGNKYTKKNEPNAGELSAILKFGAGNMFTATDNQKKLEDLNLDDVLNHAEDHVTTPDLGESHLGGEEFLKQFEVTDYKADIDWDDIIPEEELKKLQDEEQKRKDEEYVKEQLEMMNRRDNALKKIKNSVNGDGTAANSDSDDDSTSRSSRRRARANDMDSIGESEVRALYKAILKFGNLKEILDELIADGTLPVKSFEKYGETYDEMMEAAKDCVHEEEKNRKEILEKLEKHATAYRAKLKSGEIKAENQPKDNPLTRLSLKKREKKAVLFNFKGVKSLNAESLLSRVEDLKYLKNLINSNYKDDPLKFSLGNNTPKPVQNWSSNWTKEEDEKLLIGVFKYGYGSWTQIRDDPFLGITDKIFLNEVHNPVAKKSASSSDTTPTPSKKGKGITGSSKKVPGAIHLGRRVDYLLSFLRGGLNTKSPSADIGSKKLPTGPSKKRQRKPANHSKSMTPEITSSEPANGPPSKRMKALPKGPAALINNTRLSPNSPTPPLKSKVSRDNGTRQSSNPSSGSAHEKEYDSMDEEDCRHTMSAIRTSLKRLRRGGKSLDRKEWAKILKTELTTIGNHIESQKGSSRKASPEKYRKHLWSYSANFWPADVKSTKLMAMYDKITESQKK

The values below come from ChEMBL document CHEMBL3988442, “University of Dundee, Small-Polar-MMV Screening Library” (2021).

For some of these results: Potency and affinity values are given separately.

Sequence of Protein translocase subunit SecA (Escherichia coli (strain K12)) (P10408 whole entry): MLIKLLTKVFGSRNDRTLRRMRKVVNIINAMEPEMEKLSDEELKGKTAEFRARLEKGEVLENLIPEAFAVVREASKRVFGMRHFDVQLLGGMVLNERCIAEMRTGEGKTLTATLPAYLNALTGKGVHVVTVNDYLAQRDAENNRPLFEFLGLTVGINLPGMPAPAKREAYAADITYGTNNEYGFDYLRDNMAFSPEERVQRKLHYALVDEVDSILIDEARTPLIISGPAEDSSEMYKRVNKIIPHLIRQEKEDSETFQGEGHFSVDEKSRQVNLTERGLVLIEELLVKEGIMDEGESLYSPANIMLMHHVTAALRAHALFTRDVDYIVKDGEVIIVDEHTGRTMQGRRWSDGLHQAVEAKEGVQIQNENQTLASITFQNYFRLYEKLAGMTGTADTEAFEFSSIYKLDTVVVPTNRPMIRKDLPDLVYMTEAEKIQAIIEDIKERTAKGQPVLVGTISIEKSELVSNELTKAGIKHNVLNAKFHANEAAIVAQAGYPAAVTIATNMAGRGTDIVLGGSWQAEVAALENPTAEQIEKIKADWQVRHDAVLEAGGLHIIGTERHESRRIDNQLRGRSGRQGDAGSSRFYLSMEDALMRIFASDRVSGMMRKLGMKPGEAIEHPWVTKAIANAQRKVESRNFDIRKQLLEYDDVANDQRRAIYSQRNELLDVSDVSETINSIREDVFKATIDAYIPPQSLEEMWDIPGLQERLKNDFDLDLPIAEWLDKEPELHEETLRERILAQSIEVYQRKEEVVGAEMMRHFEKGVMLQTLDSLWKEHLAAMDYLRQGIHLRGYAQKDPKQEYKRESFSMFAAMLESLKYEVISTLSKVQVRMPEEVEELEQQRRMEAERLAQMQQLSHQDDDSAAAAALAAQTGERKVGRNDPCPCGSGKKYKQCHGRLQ

Regarding `Cc1cc(C)n(CC2CCCN2C(=O)c2ccc3c(c2)OCO3)n1` (stereo unspecified), the Percent Effect in assay [1] is -1.47%; in assay [2] it was 6.33%; in assay [3], 1.3%; in assay [4], -3.57%; in the assay with Trypanosoma cruzi it was 2.15%; in [5], -1.5%. The Percent Effect in assay [6] turned out to be 8.75%; in the assay listed under Homo sapiens it was 1.15%; in assay [7], 2.08%; in [8], 2.53%; in assay [9], 0.284%.

In the case of `CCOc1cccc(CNc2ccccc2C(=O)OC)c1O`, the Percent Effect in [1] was 2.18%; in assay [2] it was 6.67%; in [3] it was -9.62%; in assay [4] it was -4.44%; in the assay with Trypanosoma cruzi it was -4.32%; in assay [5], -10.7%. For the same compound, the Percent Effect in assay [6] was 19%; in the assay listed under Homo sapiens, 21.5%; in [7], 3.17%; in [8], 7.69%; in assay [9], -13.3%.

In the case of `Cc1cn2c(n1)CCC(NC(=O)c1ccc(CS(C)(=O)=O)cc1)C2` (stereo unspecified), the Percent Effect in assay [1] was -7.39%; in assay [2] it was 13.2%; in assay [3], -4.52%; in [4], 4.15%; with Trypanosoma cruzi, 7.71%; in [5], -3.06%. In addition, the Percent Effect in [6] was 4.68%; in the assay listed under Homo sapiens, -9.1%; in assay [7] it was 5.39%; in assay [8], 12.2%; in [9] it was -9.28%.

In the case of `Cc1nn(C)c(Cl)c1C1CCCN1CCc1ccccn1` (stereo unspecified), the Percent Effect is 3.64% in assay [1]; -3.8% in assay [2]; 12.3% in assay [3]; 1.51% in assay [4]; -1.74% in the assay with Trypanosoma cruzi; 7.53% in assay [5]. Moreover, the Percent Effect in assay [6] is 5.83%; in the assay listed under Homo sapiens, 4.77%; in [7], -1.04%; in assay [8] it was 2.53%; in assay [9] it was -11.7%.

As to `CCc1nc(CC(=O)N2CCOCC2c2ncon2)cs1` (stereo unspecified), the Percent Effect was -0.574% in [1]; -2.7% in assay [2]; -3.99% in assay [3]; -2.13% in [4]; -3.99% in the assay with Trypanosoma cruzi; 1.29% in assay [5]. Further, the Percent Effect is 5.75% in assay [6]; -8.37% in the assay filed under Homo sapiens; 0% in assay [7]; -1.22% in assay [8]; 2.33% in assay [9].

Turning to `Cc1nn(-c2ccccc2)nc1C(=O)N1CCCC1c1cnn(C)c1` (stereo unspecified), the Percent Effect in assay [1] was -5.15%; in [2] it was 0%; in assay [3], -0.474%; in assay [4], 2.1%; with Trypanosoma cruzi, -2.32%; in [5], -4.99%. Moreover, the Percent Effect stood at 0.539% in [6]; 12.6% in the assay filed under Homo sapiens; 2.97% in [7]; 6.1% in assay [8]; 7.07% in [9].

For `O=C([C@H]1CCCO1)N1CCCC2(CCN(Cc3ccncc3)C2=O)C1` (stereo partly specified), the Percent Effect is -1.19% in assay [1]; 10.4% in assay [2]; 3.88% in assay [3]; -8.92% in [4]; -7.79% in the assay on Trypanosoma cruzi; 7.1% in assay [5]. Besides, the Percent Effect was 11.3% in assay [6]; 31.4% in the assay filed under Homo sapiens; 3.17% in assay [7]; 6.41% in assay [8]; -8.64% in assay [9].

Turning to `Cc1cc(C)n(C2CCCN(C(=O)c3ccc(NC4CC4)nc3)C2)n1` (stereo unspecified), the Percent Effect in assay [1] is -6.18%; in [2], 7.79%; in assay [3], 5.88%; in assay [4] it was 2.52%; in the assay on Trypanosoma cruzi, -4.6%; in [5], 1.05%. For the same compound, the Percent Effect in assay [6] was 7.52%; in the assay filed under Homo sapiens, 16.1%; in assay [7], 4.76%; in assay [8], 9.41%; in assay [9], -13.5%.

As to `Cc1cc(C[S+]([O-])CC(=O)NCc2cccs2)no1` (stereo unspecified), the Percent Effect in assay [1] is -6.18%; in assay [2], 10.4%; in assay [3] it was 3.08%; in assay [4], 10.1%; in the assay on Trypanosoma cruzi, 1.87%; in [5], -6.05%. Also, the Percent Effect was 1.01% in assay [6]; 5.94% in the assay filed under Homo sapiens; 8.74% in assay [7]; 19.5% in assay [8]; -5.87% in assay [9].

For `Cc1ncccc1CNCC1CCN(CC(O)c2ccccc2)CC1` (stereo unspecified), the Percent Effect in assay [1] is -5.43%; in assay [2] it was 13.9%; in assay [3], -5.86%; in assay [4] it was 1.69%; in the assay with Trypanosoma cruzi, -0.308%; in assay [5], -1.07%. The Percent Effect in [6] is 15.3%; in the assay filed under Homo sapiens it was 3.05%; in assay [7], 6.25%; in assay [8], 17.7%; in [9], -29.1%.

For `CCN1CCn2c(C)cnc2C12CCN(C(=O)CC(C)C)CC2`, the Percent Effect in [1] was -1.23%; in [2], 10.7%; in [3], 6.38%; in assay [4] it was -1.92%; in the assay with Trypanosoma cruzi it was -4.83%; in [5] it was -59%. Besides, the Percent Effect in [6] was 18.1%; in the assay filed under Homo sapiens it was 1.06%; in assay [7] it was 0%; in assay [8], 5%; in assay [9], -5.61%.
